Source: PubChem BioAssay AID743497 (The Scripps Research Institute Molecular Screening Center, 2014)
Unmarked numbers belong to inactive results.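 The calls were made as follows: active = IC50 of 10 µM or lower; inactive = IC50 above 10 µM.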

Test: binders of r(CAG) RNA repeats, SAR follow-up, biochemical, fluorescence, dose response, MedChem round 1 (AID 743497)
Settings: r(CAG) RNA 1x1 AA loop, TO-PRO-1 displacement fluorescence

Structure (SMILES) | IC50
O=C(/C=C/c1cn(-c2ccccc2)nc1-c1ccccc1)NCCc1c[nH]c2ccccc12 | > 29.9 µM
CCN(CC)C(=O)/C=C/c1cn(-c2ccccc2)nc1-c1ccccc1 | > 29.9 µM
NC(=O)c1cc(NC(=O)/C=C/c2cn(-c3ccccc3)nc2-c2ccc(F)cc2)c(F)cc1F | > 29.9 µM
Cc1c(C(=O)Nc2ccc(S(=O)(=O)NCCCN3CCOCC3)cc2)oc2ccc(F)cc12 | > 29.9 µM
Cc1c(C(=O)Nc2ccc(S(=O)(=O)N(C)Cc3ccccc3)cc2)oc2ccc(F)cc12 | > 29.9 µM
O=C(/C=C/c1cn(-c2ccccc2)nc1-c1ccccc1)NCCO | > 29.9 µM
CN(C)C(=O)C1CCN(C(=O)/C=C/c2cn(-c3ccccc3)nc2-c2ccccc2)CC1 | > 29.9 µM
COc1ccc(-c2nn(-c3ccccc3)cc2/C=C/C(=O)Nc2cccc(NC(C)=O)c2)cc1OC | > 29.9 µM
CNC(=O)Cc1ccc(NC(=O)/C=C/c2cn(-c3ccccc3)nc2-c2ccc(F)cc2)cc1 | > 29.9 µM
CN(C)CCCNC(=O)/C=C/c1cn(-c2ccccc2)nc1-c1ccccc1 | > 29.9 µM
CN1CCC(N(C)C(=O)/C=C/c2cn(-c3ccccc3)nc2-c2ccccc2)CC1 | > 29.9 µM
O=C(/C=C/c1cn(-c2ccccc2)nc1-c1ccccc1)N1CCN(CC(=O)N2CCCC2)CC1 | > 29.9 µM
Cc1c(C(=O)Nc2ccc(S(=O)(=O)Nc3ncccn3)cc2)oc2ccc(F)cc12 | > 29.9 µM
